Measurements taken from PubChem BioAssay (EPA / NIEHS).
Records with an inconclusive call do not appear. The source made the active and inactive calls. Rule for the calls: active = hit-call score of the fitted dose curve at least 0.9, where 1 is the maximum; inconclusive = response in the unintended direction; inactive = score below 0.9.

Assay: STM_H9_NormalizedViability: Cytotoxicity Assessment at 120 hours in the Stemina devTOX quickPredict H9 human embryonic stem cell (hESC)-based Assay (AID 2283784)
Method: STM_H9_viability utilizes undifferentiated H9 cells to measure cell viability.STM_H9_NormalizedViability is a component calculated in the STM_H9_viability assay. It measures cell viability using background corrected relative fluorescence units (RFU) value from the CellTiterFluor Assay normalized to the value of the 0.1% DMSO neutral control treatment (by 96-well plate)Data from the assay component STM_H9_Viability was analyzed at the assay endpoint STM_H9_Viability_Norm in the positive analysis fitting direction relative to DMSO as the negative control and baseline of activity. Using a type of viability reporter, loss-of-signal activity can be used to understand viability.
H9 hESCs maintained in a pluripotent state were exposed to test compound for 72h with chemical replenishment with media replacement every 24h. Cell-conditioned media from the final 24-h treatment period was collected for analysis of the targeted biomarker, and cell viability of the corresponding cell layer was assessed. The chemical library was tested in blinded fashion. Each test plate included 1uM Methotrexate (MTX; Selleck Chemicals, Houston, Texas) as a positive reference, 5 nM MTX as a negative reference, 0.1% DMSO as the neutral (vehicle) control, and sample-level media blanks.H9 cell-conditioned media from the final 24-h treatment period was collected for analysis of the targeted biomarker and cell viability was measured from the corresponding cell layer. Cell viability was measured using the CellTiter-Fluor assay (Promega, Madison, Wisconsin) based on proteolytic cleavage of a substrate to fluorescent signal proportional to the number of living cells. The cell viability Relative Fluorescence Unit (RFU) was background corrected and normalized to mean RFU of the neutral control (0.1% DMSO). The collected H9-cell-conditioned media samples were processed for targeted biomarker analysis as described (Palmer et al., 2013). Briefly, spent media samples were deproteinized (40% acetonitrile) and processed for UPLC-HRMS. Data acquisition was performed using 4 separate UPLC-HRMS systems, consisting of an Agilent 1290 Infinity LC system (Agilent Technologies) interfaced with an Agilent high-resolution mass spectrometer (models G6520A, G6520B, G6530A, and G6224A). A Waters Acquity UPLC BEH Amide column (2.1mm x 50mm, 1.7lm particle size; Waters, Milford, Massachusetts) maintained at 40C was applied for separation of metabolites using a 6.5min solvent gradient with 0.1% formic acid in water and 0.1% formic acid in acetonitrile (1.0ml/min flow rate). Data were acquired using MassHunter Acquisition software (version B 04.00, Agilent Technologies). The extracted ion chromatogram (EIC) areas for ORN, CYSS, and their respective spike-in C13-standards were determined using the Agilent MassHunter Quantitative Analysis software, version B.05.00 or newer (Agilent Technologies), and data were normalized as described in Palmer et al. (2017).

SMILES	outcome	AC50
O=c1[nH]c2ccc(S(=O)CCN3CCC(Cc4ccc(F)cc4)CC3)cc2o1 (centres undefined)	inactive	
Fc1ccccc1[C@@H](F)COC1CCC(Nc2ncnc3[nH]ncc23)CC1 (some centres undefined)	inactive	
CCC(C)(C)C(=O)O[C@H]1C[C@@H](C)C=C2C=C[C@H](C)[C@H](CC[C@@H]3C[C@@H](O)CC(=O)O3)[C@H]21	inactive	
CC[C@H](C)C(=O)O[C@H]1C[C@@H](C)C=C2C=C[C@H](C)[C@H](CC[C@@H]3C[C@@H](O)CC(=O)O3)[C@H]21	inactive	
Nc1nc2ncc(CNc3ccc(C(=O)N[C@@H](CCC(=O)O)C(=O)O)cc3)nc2c(=O)[nH]1	inactive	
Nc1ccc(Nc2ccccc2)cc1		6.7 µM (active)
On1ccccc1=S		8.35 µM (active)
CCOC(=O)c1ccc(C2CCC(NC[C@H](O)COc3ccc(O)c(NS(C)(=O)=O)c3)CC2)cc1 (some centres undefined)	inactive	
COc1cccc(-c2ccc(/C=C\CN3CCCCCC3)cc2Cl)c1		1.1 µM (active)
Cn1c(=O)c2c(ncn2C)n(C)c1=O	inactive	
CC(C)CC(C)(O)C#CC(C)(O)CC(C)C (centres undefined)	inactive	
O=c1n(CC2CO2)c(=O)n(CC2CO2)c(=O)n1CC1CO1 (centres undefined)		1.06 µM (active)
Cn1cnc([N+](=O)[O-])c1Sc1ncnc2nc[nH]c12		4.02 µM (active)
CNCc1ccc(NC(=O)c2c[nH]c3c2C(=O)CCC3)cc1	inactive	
COc1ccc2sc(C(=O)Nc3nnn[nH]3)c(OC(C)C)c2c1		2.01 µM (active)
NC(=O)NO		341 µM (active)
CN(C)c1ccc(N=NS(=O)(=O)O)cc1		21.1 µM (active)
CCN(C(=O)c1cc(C)cc(OC[C@H](C)Nc2ccncc2)c1)C(C)C	inactive	
COCCOCCOCCOC	inactive	
CC(C)=CCCC(C)=CC=O	inactive	
Cn1c(=O)cc(Oc2ccc(F)cc2F)c2cnc(NCC(C)(C)O)nc21	inactive	
CC(C)c1cccc(C(C)C)c1N1C(=O)c2ccc(O)cc2C1=O		20.6 µM (active)
CC[C@H]1CC[C@H](NCc2cc3c(cc2OC)[C@H]2C[C@H]2C(=O)N3C)[C@H](c2ccccc2)N1		9.43 µM (active)
CC(C)CCO	inactive	
